Inconclusive results are not listed. Entries that show only a call come without a potency. Active and inactive are the calls of the source. Calls come from the whole dose curve; as a rule, active = well fitted curve in the direction sought with a large enough effect; inconclusive = small, poorly fitted or top-dose-only effect, or another doubt; inactive = no such curve, though single readings can be large; an effect the other way counts as inactive or inconclusive.
Columns and labels:
[1] = qHTS of pediatric cancer cell lines to identify multiple opportunities for drug repurposing: Primary screen for TC32 cells (AID 1347089); note: nearly all actives have a fitted effect of over 60% in size
In short: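 Measured quantity: luminescence from CellTiter-Glo, reflecting metabolically active TC32 cells following 48 h of compound. Curves came straight from multi-point titrations, with 8 or 11 points in primary and 11 in confirmatory screening.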

[2] = qHTS of pediatric cancer cell lines to identify multiple opportunities for drug repurposing: Primary screen for DAOY cells (AID 1347090); note: series mostly up to about 46 µM; nearly all actives have a fitted effect of over 55% in size
In short: (§1)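 Cell viability, CellTiter-Glo luminescence; 500-1,000 cells/well, 8- or 11-point titration, 48 h compound exposure at 37 degrees C, 5% CO2. Controls: DMSO neutral, bortezomib 2.3 µM final as positive.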

[3] = qHTS of pediatric cancer cell lines to identify multiple opportunities for drug repurposing: Primary screen for SJ-GBM2 cells (AID 1347091); note: potency is the fitted concentration of half-maximal effect
In short: as §1

[4] = qHTS of pediatric cancer cell lines to identify multiple opportunities for drug repurposing: Primary screen for A673 cells (AID 1347092); note: nearly all actives have a fitted effect of over 45% in size
In short: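 Cells are plated, rested 5 h, dosed by pintool, incubated 48 h, then lysed with CellTiter-Glo and read by luminescence. DMSO is the neutral control; bortezomib at 2.3 uM final is the positive control.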

[5] = qHTS of pediatric cancer cell lines to identify multiple opportunities for drug repurposing: Primary screen for NB-EBc1 cells (AID 1347095)
In short: (§2)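 Viability was measured as metabolically active cells after 48 hours of treatment, read by CellTiter-Glo luminescence. Compounds were tested at multiple final concentrations, giving concentration-response curves.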

[6] = qHTS of pediatric cancer cell lines to identify multiple opportunities for drug repurposing: Primary screen for Saos-2 cells (AID 1347097); note: nearly all actives have a fitted effect of over 40% in size
In short: as §2

[7] = qHTS of pediatric cancer cell lines to identify multiple opportunities for drug repurposing: Primary screen for SK-N-SH cells (AID 1347098); note: nearly all actives have a fitted effect of over 65% in size; note: potency is the fitted concentration of half-maximal effect
In short: (§3)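 Cells (500-1,000/well) rested 5 h, then received compounds for 48 h; metabolically active cells were measured by CellTiter-Glo luminescence. Final concentrations spanned up to 46 µM (MIPE, 11-point) or 0.59 nM-46 µM (NPC, 8-point) in primary screens, 11-point in follow-ups.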

[8] = qHTS of pediatric cancer cell lines to identify multiple opportunities for drug repurposing: Primary screen for NB1643 cells (AID 1347099); note: nearly all actives have a fitted effect of over 50% in size
In short: as §2

[9] = qHTS of pediatric cancer cell lines to identify multiple opportunities for drug repurposing: Primary screen for LAN-5 cells (AID 1347100)
In short: as §3

[10] = qHTS of pediatric cancer cell lines to identify multiple opportunities for drug repurposing: Primary screen for Rh18 cells (AID 1347102); note: nearly all actives have a fitted effect of over 65% in size
In short: as §3

[11] = qHTS of pediatric cancer cell lines to identify multiple opportunities for drug repurposing: Primary screen for RD cells (AID 1347104); note: nearly all actives have a fitted effect of over 55% in size
In short: as §2

[12] = qHTS of pediatric cancer cell lines to identify multiple opportunities for drug repurposing: Primary screen for control Hh wild type fibroblast cells (AID 1347106);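 note: series mostly up to about 46 µM; a drop in luminescence marks cytotoxicity and a rise apparent proliferation; nearly all actives have a fitted effect of over 55% in size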
In short: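 Cells (500-1,000/well) in growth media were settled 5 h at 37 degrees C, then given compounds for 48 h. Viability was read as CellTiter-Glo luminescence. Primary runs used MIPE at 11 points (0.78 nM-46 µM) and NPC at 8 points (0.59 nM-46 µM); follow-ups used 11 points.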

[13] = qHTS of pediatric cancer cell lines to identify multiple opportunities for drug repurposing: Primary screen for SK-N-MC cells (AID 1347093); note: potency is the fitted concentration of half-maximal effect
In short: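 Metabolically active cells were quantified by ATP-dependent luminescence (CellTiter-Glo, 15 min at room temperature) following 48 h treatment. Cells had been plated at 500-1,000 per well and settled for 5 h beforehand.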

[14] = qHTS of pediatric cancer cell lines to identify multiple opportunities for drug repurposing: Primary screen for BT-37 cells (AID 1347094); note: series mostly up to about 57 µM
In short: as §2

[15] = qHTS of pediatric cancer cell lines to identify multiple opportunities for drug repurposing: Primary screen for U-2 OS cells (AID 1347096); note: nearly all actives have a fitted effect of over 50% in size
In short: as §3

[16] = qHTS of pediatric cancer cell lines to identify multiple opportunities for drug repurposing: Primary screen for BT-12 cells (AID 1347101); note: nearly all actives have a fitted effect of over 25% in size
In short: as §3

[17] = qHTS of pediatric cancer cell lines to identify multiple opportunities for drug repurposing: Primary screen for OHS-50 cells (AID 1347103); note: nearly all actives have a fitted effect of over 40% in size; note: potency is the fitted concentration of half-maximal effect
In short: as §3

[18] = qHTS of pediatric cancer cell lines to identify multiple opportunities for drug repurposing: Primary screen for MG 63 (6-TG R) cells (AID 1347105); note: nearly all actives have a fitted effect of over 50% in size
In short: as §2

COc1cc2c(cc1OC)C(C(C(=O)N(CCc1ccc(OC)c(OC)c1OC)CCc1ccc(OC)c(OC)c1OC)c1ccccc1)=NCC2 (stereo not drawn)
Potency [1]: inactive | Potency [2]: inactive | Potency [3]: inactive | Potency [4]: inactive | Potency [5]: inactive | Potency [6]: inactive | Potency [7]: inactive | Potency [8]: inactive | Potency [9]: inactive | Potency [10]: inactive | Potency [11]: inactive | Potency [12]: inactive

Oc1cc(O)c2c(c1)O[C@H](c1ccc(O)c(O)c1)[C@H](O)C2
Potency [1]: inactive | Potency [2]: inactive | Potency [3]: inactive | Potency [4]: inactive | Potency [13]: inactive | Potency [14]: inactive | Potency [15]: inactive | Potency [6]: inactive | Potency [8]: inactive | Potency [9]: inactive | Potency [16]: inactive | Potency [10]: inactive | Potency [17]: inactive | Potency [11]: inactive | Potency [18]: inactive | Potency [12]: inactive

CC(O)C(=O)O (stereo not drawn)
Potency [1]: inactive | Potency [2]: inactive | Potency [3]: inactive | Potency [4]: inactive | Potency [13]: inactive | Potency [14]: inactive | Potency [15]: inactive | Potency [6]: inactive | Potency [7]: inactive | Potency [8]: inactive | Potency [9]: inactive | Potency [10]: inactive | Potency [17]: inactive | Potency [11]: inactive | Potency [18]: inactive | Potency [12]: inactive

Cc1cc(O)c(C(C)C)cc1Cl
Potency [1]: inactive | Potency [2]: inactive | Potency [3]: inactive | Potency [4]: inactive | Potency [13]: inactive | Potency [14]: inactive | Potency [15]: inactive | Potency [7]: inactive | Potency [8]: inactive | Potency [9]: inactive | Potency [16]: inactive | Potency [10]: inactive | Potency [11]: inactive | Potency [18]: inactive | Potency [12]: inactive

O=c1[nH]c(=O)n([C@H]2CCCO2)cc1F
Potency [1]: inactive | Potency [2]: inactive | Potency [3]: inactive | Potency [4]: inactive | Potency [13]: inactive | Potency [14]: inactive | Potency [6]: inactive | Potency [7]: inactive | Potency [9]: inactive | Potency [10]: inactive | Potency [17]: inactive | Potency [11]: inactive | Potency [18]: inactive | Potency [12]: inactive

CCCOC(C(=O)OC1CCN(C)CC1)(c1ccccc1)c1ccccc1
Potency [1]: inactive | Potency [2]: inactive | Potency [3]: inactive | Potency [4]: inactive | Potency [13]: inactive | Potency [15]: inactive | Potency [8]: inactive | Potency [9]: inactive | Potency [16]: inactive | Potency [17]: 27.6 µM (active) | Potency [18]: inactive | Potency [12]: inactive

CCCCCCCCCCCCCCNCCO
Potency [1]: inactive | Potency [2]: inactive | Potency [3]: inactive | Potency [13]: inactive | Potency [14]: inactive | Potency [5]: inactive | Potency [15]: inactive | Potency [6]: inactive | Potency [7]: inactive | Potency [8]: inactive | Potency [9]: inactive | Potency [16]: inactive | Potency [10]: inactive | Potency [11]: inactive | Potency [18]: inactive | Potency [12]: inactive

COc1cc2c(cc1OC)C(=O)C(CC1CCN(Cc3ccccc3)CC1)C2 (stereo not drawn)
Potency [1]: inactive | Potency [2]: inactive | Potency [3]: inactive | Potency [4]: inactive | Potency [13]: inactive | Potency [14]: inactive | Potency [15]: inactive | Potency [6]: inactive | Potency [16]: inactive | Potency [10]: inactive | Potency [11]: inactive | Potency [18]: inactive | Potency [12]: inactive

COc1cc(-c2ccc(=O)[nH]n2)ccc1OC(F)F
Potency [1]: inactive | Potency [2]: inactive | Potency [3]: inactive | Potency [4]: inactive | Potency [13]: inactive | Potency [14]: inactive | Potency [15]: inactive | Potency [8]: inactive | Potency [9]: inactive | Potency [16]: inactive | Potency [10]: inactive | Potency [17]: inactive | Potency [11]: inactive | Potency [12]: inactive

O=C1OC(c2ccc(O)cc2)(c2ccc(O)cc2)c2ccccc21
Potency [1]: inactive | Potency [2]: inactive | Potency [3]: inactive | Potency [13]: inactive | Potency [14]: inactive | Potency [5]: inactive | Potency [15]: inactive | Potency [6]: inactive | Potency [7]: inactive | Potency [9]: inactive | Potency [16]: inactive | Potency [10]: inactive | Potency [17]: inactive | Potency [11]: inactive | Potency [12]: inactive

N[C@H](Cc1c[nH]c2ccccc12)C(=O)O
Potency [1]: inactive | Potency [2]: inactive | Potency [3]: inactive | Potency [4]: inactive | Potency [13]: inactive | Potency [14]: inactive | Potency [15]: inactive | Potency [7]: inactive | Potency [8]: inactive | Potency [9]: inactive | Potency [10]: inactive | Potency [17]: inactive | Potency [11]: inactive | Potency [18]: inactive | Potency [12]: inactive

CCCCCCCCCCCCCCCCOP(=O)([O-])OCC[N+](C)(C)C
Potency [1]: inactive | Potency [2]: inactive | Potency [3]: 8.41 µM (active) | Potency [13]: 6.68 µM (active) | Potency [14]: inactive | Potency [15]: inactive | Potency [6]: inactive | Potency [7]: 13.7 µM (active) | Potency [10]: inactive | Potency [12]: inactive

OC[C@@H](O)[C@@H](O[C@@H]1O[C@H](CO)[C@H](O)[C@H](O)[C@H]1O)[C@H](O)[C@@H](O)CO
Potency [1]: inactive | Potency [2]: inactive | Potency [3]: inactive | Potency [14]: inactive | Potency [5]: inactive | Potency [15]: inactive | Potency [6]: inactive | Potency [7]: inactive | Potency [8]: inactive | Potency [9]: inactive | Potency [16]: inactive | Potency [10]: inactive | Potency [17]: inactive | Potency [11]: inactive | Potency [18]: inactive | Potency [12]: inactive

CC[N+](CC)(CCNC(=O)C(=O)NCC[N+](CC)(CC)Cc1ccccc1Cl)Cc1ccccc1Cl
Potency [1]: inactive | Potency [2]: inactive | Potency [3]: inactive | Potency [13]: inactive | Potency [14]: inactive | Potency [15]: inactive | Potency [6]: inactive | Potency [7]: inactive | Potency [8]: inactive | Potency [9]: inactive | Potency [16]: inactive | Potency [10]: inactive | Potency [17]: inactive | Potency [11]: inactive | Potency [18]: inactive | Potency [12]: inactive

CC(C)(C)NC(=O)[C@@H]1CN(Cc2cccnc2)CCN1C[C@@H](O)C[C@@H](Cc1ccccc1)C(=O)N[C@H]1c2ccccc2C[C@H]1O
Potency [1]: inactive | Potency [2]: inactive | Potency [3]: inactive | Potency [13]: inactive | Potency [14]: inactive | Potency [6]: inactive | Potency [7]: inactive | Potency [8]: inactive | Potency [9]: inactive | Potency [10]: inactive | Potency [17]: inactive | Potency [11]: inactive | Potency [12]: inactive

CN1CCC[C@@H]1c1cccnc1
Potency [1]: inactive | Potency [2]: inactive | Potency [3]: inactive | Potency [13]: inactive | Potency [14]: inactive | Potency [15]: inactive | Potency [6]: inactive | Potency [7]: inactive | Potency [8]: inactive | Potency [9]: inactive | Potency [10]: inactive | Potency [17]: inactive | Potency [11]: inactive | Potency [18]: inactive | Potency [12]: inactive

Source: PubChem BioAssay (NCATS)
